Structures can show the parent of a compound that is named as a salt.
How the values were obtained:
Conditions in all cases: treatment time: 24 h
A549-ACTB-RAB5A [1] = experiment: lowest phenotypically active concentration; higher = less potent
Outline: (§1)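 Four wells per concentration (0.3, 1, 3 or 9 µM) were treated for 24 h in each of fifteen gene-edited reporter lines from A549, HepG2 and WPMY1 cells, then imaged live. After normalising live-cell features to solvent control wells, deviation was defined as ≥3 of 4 wells lying past the 95th percentile of control Euclidean distances. Reproducibility was defined as a median replicate Pearson correlation above the 95th percentile of non-replicates. Both had to hold for phenotypic activity.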

A549-CANX-COX4 [2] = experiment: as above
Outline: as §1

A549-GM130-SQSTM1 [3] = experiment: as above
Outline: as §1

A549-TP53BP1-CLTA [4] = experiment: as above
Outline: as §1

A549-TUBA1B-RELA [5] = experiment: as above
Outline: as §1

HepG2-TP53BP1-CLTA [6] = experiment: as above
Outline: as §1

A549-ACTB-RAB5A [7] = experiment: phenotypically active (imaging signature differs from DMSO and reproducible) at any of 0.3-9 uM (binary (1 = active, 0 = inactive)); higher = active
Outline: as §1

A549-CANX-COX4 [8] = experiment: as above
Outline: as §1

A549-GM130-SQSTM1 [9] = experiment: as above
Outline: as §1

A549-TP53BP1-CLTA [10] = experiment: as above
Outline: as §1

A549-TUBA1B-RELA [11] = experiment: as above
Outline: as §1

HepG2-ACTB-RAB5A = experiment: as above
Outline: as §1

HepG2-CANX-COX4 = experiment: as above
Outline: as §1

HepG2-GM130-SQSTM1 = experiment: as above
Outline: as §1

HepG2-TP53BP1-CLTA [12] = experiment: as above
Outline: as §1

HepG2-TUBA1B-RELA = experiment: as above
Outline: as §1

WPMY1-CANX-COX4 = experiment: as above
Outline: as §1

WPMY1-GM130-SQSTM1 = experiment: as above
Outline: as §1

WPMY1-TP53BP1-CLTA = experiment: as above
Outline: as §1

WPMY1-TUBA1B-RELA = experiment: as above
Outline: as §1

Row | Structure (SMILES) | lowest phenotypically active concentration (A549-ACTB-RAB5A [1]) [µM] | lowest phenotypically active concentration (A549-CANX-COX4 [2]) [µM] | lowest phenotypically active concentration (A549-GM130-SQSTM1 [3]) [µM] | lowest phenotypically active concentration (A549-TP53BP1-CLTA [4]) [µM] | lowest phenotypically active concentration (A549-TUBA1B-RELA [5]) [µM] | lowest phenotypically active concentration (HepG2-TP53BP1-CLTA [6]) [µM] | phenotypically active (A549-ACTB-RAB5A [7]) | phenotypically active (A549-CANX-COX4 [8]) | phenotypically active (A549-GM130-SQSTM1 [9]) | phenotypically active (A549-TP53BP1-CLTA [10]) | phenotypically active (A549-TUBA1B-RELA [11]) | phenotypically active (HepG2-ACTB-RAB5A) | phenotypically active (HepG2-CANX-COX4) | phenotypically active (HepG2-GM130-SQSTM1) | phenotypically active (HepG2-TP53BP1-CLTA [12]) | phenotypically active (HepG2-TUBA1B-RELA) | phenotypically active (WPMY1-CANX-COX4) | phenotypically active (WPMY1-GM130-SQSTM1) | phenotypically active (WPMY1-TP53BP1-CLTA) | phenotypically active (WPMY1-TUBA1B-RELA)
1 | Cc1cc(Nc2ncc3c(n2)N(C)C(=O)N(c2cc(NC(=O)c4cccc(C(F)(F)F)c4)ccc2C)C3)n(C)n1 [Pluripotin] | ≤ 0.3 | ≤ 0.3 | ≤ 0.3 | ≤ 0.3 | ≤ 0.3 | ≤ 0.3 | 1 (active) | 1 (active) | 1 (active) | 1 (active) | 1 (active) | 1 (active) | 1 (active) | 1 (active) | 1 (active) | 1 (active) | 1 (active) | 1 (active) | 1 (active) | 1 (active)
2 | Fc1ccccc1CNCc1ccc(-c2ccnc3[nH]ccc23)cc1 [OXA 06 dihydrochloride] | ≤ 0.3 | 1 | 3 | 1 | 1 | 1 | 1 (active) | 1 (active) | 1 (active) | 1 (active) | 1 (active) | 1 (active) | 1 (active) | 1 (active) | 1 (active) | 1 (active) | 1 (active) | 1 (active) | 1 (active) | 1 (active)
3 | CC(=O)Nc1ccc(C(=O)Nc2ccccc2N)cc1 | 1 | 1 | 1 | 3 | 1 | 1 | 1 (active) | 1 (active) | 1 (active) | 1 (active) | 1 (active) | 1 (active) | 1 (active) | 1 (active) | 1 (active) | 1 (active) | 1 (active) | 1 (active) | 1 (active) | 1 (active)
4 | O=C(Nc1ccc(-c2ccnc(Nc3ccc(N4CCOCC4)cc3)n2)cc1)[C@@H]1CCCN1 | 3 | 9 | 3 | 9 | 3 | 9 | 1 (active) | 1 (active) | 1 (active) | 1 (active) | 1 (active) | 1 (active) | 1 (active) | 1 (active) | 1 (active) | 1 (active) | 1 (active) | 1 (active) | 1 (active) | 1 (active)
5 | CC(=O)O[C@H]1C(=O)[C@@]2(C)[C@H]([C@H](OC(=O)c3ccccc3)[C@]3(O)C[C@H](OC(=O)[C@H](O)[C@@H](NC(=O)c4ccccc4)c4ccccc4)C(C)=C1C3(C)C)[C@]1(OC(C)=O)CO[C@@H]1C[C@@H]2O [paclitaxel] | ≤ 0.3 | ≤ 0.3 | ≤ 0.3 | ≤ 0.3 | ≤ 0.3 | ≤ 0.3 | 1 (active) | 1 (active) | 1 (active) | 1 (active) | 1 (active) | 1 (active) | 1 (active) | 1 (active) | 1 (active) | 1 (active) | 1 (active) | 1 (active) | 1 (active) | 1 (active)
6 | O=C(c1cccc(Cl)c1F)N1CCN(Cc2cccc(Nc3nccs3)n2)CC1 | ≤ 0.3 | 1 | 1 | 1 | 1 | ≤ 0.3 | 1 (active) | 1 (active) | 1 (active) | 1 (active) | 1 (active) | 1 (active) | 1 (active) | 1 (active) | 1 (active) | 1 (active) | 1 (active) | 1 (active) | 1 (active) | 1 (active)
7 | c1ccc2c(c1)Cc1c(Nc3ccc4c(c3)OCCO4)n[nH]c1-2 | 3 | 3 | 3 | 3 | 3 | 3 | 1 (active) | 1 (active) | 1 (active) | 1 (active) | 1 (active) | 1 (active) | 1 (active) | 1 (active) | 1 (active) | 1 (active) | 1 (active) | 1 (active) | 1 (active) | 1 (active)
8 | Nc1ncnc2c1nc(Cl)n2C1O[C@H](CO)[C@@H](O)[C@H]1O (stereo not given in full) [8-Chloroadenosine] | 1 | 1 | 1 | 1 | 1 | 3 | 1 (active) | 1 (active) | 1 (active) | 1 (active) | 1 (active) | 1 (active) | 1 (active) | 1 (active) | 1 (active) | 1 (active) | 1 (active) | 1 (active) | 1 (active) | 1 (active)
9 | Cc1ccc(C(=O)N(CCCN)[C@@H](c2nc3cc(Cl)ccc3c(=O)n2Cc2ccccc2)C(C)C)cc1 [Ispinesib] | ≤ 0.3 | ≤ 0.3 | ≤ 0.3 | ≤ 0.3 | ≤ 0.3 | ≤ 0.3 | 1 (active) | 1 (active) | 1 (active) | 1 (active) | 1 (active) | 1 (active) | 1 (active) | 1 (active) | 1 (active) | 1 (active) | 1 (active) | 1 (active) | 1 (active) | 1 (active)
10 | O=C(CCCCCCC(=O)Nc1ccccc1)NO | ≤ 0.3 | 1 | 1 | 1 | 1 | 3 | 1 (active) | 1 (active) | 1 (active) | 1 (active) | 1 (active) | 1 (active) | 1 (active) | 1 (active) | 1 (active) | 1 (active) | 1 (active) | 1 (active) | 1 (active) | 1 (active)
11 | COc1cc(C(=O)N2CCC(N3CCN(C)CC3)CC2)ccc1Nc1ncc2c(n1)N(C)c1ccccc1C(=O)N2C | 3 | 3 | 3 | 9 | 3 | 3 | 1 (active) | 1 (active) | 1 (active) | 1 (active) | 1 (active) | 1 (active) | 1 (active) | 1 (active) | 1 (active) | 1 (active) | 1 (active) | 1 (active) | 1 (active) | 1 (active)
12 | Nc1ncn([C@@H]2O[C@H](CO)[C@@H](O)[C@H]2O)c(=O)n1 [5-Azacytidine] | 1 | 3 | 1 | 1 | 9 | ≤ 0.3 | 1 (active) | 1 (active) | 1 (active) | 1 (active) | 1 (active) | 1 (active) | 1 (active) | 1 (active) | 1 (active) | 1 (active) | 1 (active) | 1 (active) | 1 (active) | 1 (active)
13 | O=C1NCCN1CCN1CCC(c2cn(-c3ccc(F)cc3)c3ccc(Cl)cc23)CC1 [sertindole] | 3 | 3 | 3 | 9 | 3 | 3 | 1 (active) | 1 (active) | 1 (active) | 1 (active) | 1 (active) | 1 (active) | 1 (active) | 1 (active) | 1 (active) | 1 (active) | 1 (active) | 1 (active) | 1 (active) | 1 (active)
14 | CC(=O)O[C@@]12CO[C@@H]1C[C@H](O)[C@@]1(C)C(=O)[C@H](O)C3=C(C)[C@@H](OC(=O)[C@H](O)[C@@H](NC(=O)OC(C)(C)C)c4ccccc4)C[C@](O)([C@@H](OC(=O)c4ccccc4)[C@H]21)C3(C)C [Docetaxel] | ≤ 0.3 | ≤ 0.3 | ≤ 0.3 | ≤ 0.3 | ≤ 0.3 | ≤ 0.3 | 1 (active) | 1 (active) | 1 (active) | 1 (active) | 1 (active) | 1 (active) | 1 (active) | 1 (active) | 1 (active) | 1 (active) | 1 (active) | 1 (active) | 1 (active) | 1 (active)
15 | CN1CCN(c2ccc(OC(F)(F)F)c(Nc3ncc4c(n3)-c3c(c(C(N)=O)nn3CCO)CC4)c2)CC1 | ≤ 0.3 | ≤ 0.3 | ≤ 0.3 | ≤ 0.3 | ≤ 0.3 | ≤ 0.3 | 1 (active) | 1 (active) | 1 (active) | 1 (active) | 1 (active) | 1 (active) | 1 (active) | 1 (active) | 1 (active) | 1 (active) | 1 (active) | 1 (active) | 1 (active) | 1 (active)
16 | C=CC(=O)Nc1cccc(CN2C(=O)N(c3c(Cl)c(OC)cc(OC)c3Cl)Cc3cnc(NCCCCN(CC)CC)nc32)c1 [FIIN 1 hydrochloride] | ≤ 0.3 | 3 | ≤ 0.3 | 3 | 1 | ≤ 0.3 | 1 (active) | 1 (active) | 1 (active) | 1 (active) | 1 (active) | 1 (active) | 1 (active) | 1 (active) | 1 (active) | 1 (active) | 1 (active) | 1 (active) | 1 (active) | 1 (active)
17 | COc1cc([C@@H]2c3cc4c(cc3[C@@H](O[C@@H]3O[C@@H]5CO[C@@H](c6cccs6)O[C@H]5[C@H](O)[C@H]3O)[C@H]3COC(=O)[C@H]23)OCO4)cc(OC)c1O [teniposide] | ≤ 0.3 | ≤ 0.3 | ≤ 0.3 | ≤ 0.3 | ≤ 0.3 | ≤ 0.3 | 1 (active) | 1 (active) | 1 (active) | 1 (active) | 1 (active) | 1 (active) | 1 (active) | 1 (active) | 1 (active) | 1 (active) | 1 (active) | 1 (active) | 1 (active) | 1 (active)
18 | CC[C@]1(O)C[C@@H]2CN(CCc3c([nH]c4ccccc34)[C@@](C(=O)OC)(c3cc4c(cc3OC)N(C=O)[C@H]3[C@@](O)(C(=O)OC)[C@H](OC(C)=O)[C@]5(CC)C=CCN6CC[C@]43[C@@H]65)C2)C1 [vincristine] | ≤ 0.3 | ≤ 0.3 | ≤ 0.3 | ≤ 0.3 | ≤ 0.3 | ≤ 0.3 | 1 (active) | 1 (active) | 1 (active) | 1 (active) | 1 (active) | 1 (active) | 1 (active) | 1 (active) | 1 (active) | 1 (active) | 1 (active) | 1 (active) | 1 (active) | 1 (active)
19 | NC(=O)Nc1cc(-c2cccc(F)c2)sc1C(=O)N[C@H]1CCCNC1 [AZD 7762 hydrochloride] | 1 | 1 | ≤ 0.3 | ≤ 0.3 | ≤ 0.3 | ≤ 0.3 | 1 (active) | 1 (active) | 1 (active) | 1 (active) | 1 (active) | 1 (active) | 1 (active) | 1 (active) | 1 (active) | 1 (active) | 1 (active) | 1 (active) | 1 (active) | 1 (active)
20 | CC(=C/[C@@H](C)C(=O)c1ccc(N(C)C)cc1)/C=C/C(=O)NO [Trichostatin A] | ≤ 0.3 | ≤ 0.3 | ≤ 0.3 | ≤ 0.3 | ≤ 0.3 | ≤ 0.3 | 1 (active) | 1 (active) | 1 (active) | 1 (active) | 1 (active) | 1 (active) | 1 (active) | 1 (active) | 1 (active) | 1 (active) | 1 (active) | 1 (active) | 1 (active) | 1 (active)
21 | Nc1nccc2c1ncn2[C@@H]1C=C(CO)[C@@H](O)[C@H]1O [3-Deazaneplanocin A hydrochloride] | ≤ 0.3 | 1 | 3 | ≤ 0.3 | 3 | 1 | 1 (active) | 1 (active) | 1 (active) | 1 (active) | 1 (active) | 1 (active) | 1 (active) | 1 (active) | 1 (active) | 1 (active) | 1 (active) | 1 (active) | 1 (active) | 1 (active)

— the supplement of paper PMC7411054
